The source of these data is PubChem BioAssay (Tox21).

A number with no mark means an inactive call. Results filed as inconclusive are left out. Active and inactive are the calls of the source. Unless noted, calls come from the whole dose curve; as a rule, active = well fitted curve in the direction sought with a large enough effect in the repeat runs; inconclusive = weak or mixed curves; inactive = no such curve, though single readings can be large; an effect the other way counts as inactive or inconclusive.

Experiment [1] is described as follows: qHTS assay for small molecules that induce genotoxicity in human embryonic kidney cells expressing luciferase-tagged ATAD5 (AID 651632). Note: nearly all actives have a fitted effect of over 15% in size. In outline: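 Genotoxicity read-out via ATAD5-luciferase: HEK293T cells, 16 hr compound incubation at 37C, Amplite detection.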
For orientation: In qHTS, concentration-response curves come from the screen itself.

Experiment [2] can be described thus: qHTS assay for small molecule agonists of the p53 signaling pathway - cell viability (AID 651633; calls by dose curve; note: nearly all actives have a fitted effect of over 30% in size; note: potency is the fitted concentration of half-maximal effect). The method, boiled down: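 Viability counter-read: CellTiter-Glo luminescence (30 min, room temperature) in the same p53RE-bla plates. These plates had been exposed to compounds for 16 h at 37 C.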
A short description of experiment [3]: qHTS assay for small molecules that induce genotoxicity in human embryonic kidney cells expressing luciferase-tagged ATAD5 - cell viability (AID 651634; calls by dose curve; note: nearly all actives have a fitted effect of over 25% in size; note: potency is the fitted concentration of half-maximal effect). In outline: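 Live-cell protease activity (CellTiter-Fluor, fluorescence) indicates viability. HEK293T cells with luciferase-tagged ATAD5; 15.5 hr compound treatment at 37C.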
Experiment [4] in a line: qHTS assay for small molecule disruptors of the mitochondrial membrane potential - cell viability (AID 720634; calls by dose curve;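 note: human HepG2 liver cancer cells; series mostly up to about 83 µM; nearly all actives have a fitted effect of over 20% in size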). The method, boiled down:
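Human hepatoma HepG2 cells were treated for 1 hr with test chemicals, then given m-MPI dye and CellTiter-Glo. Cell viability reflects luminescence proportional to cellular ATP.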

A short description of experiment [5]: qHTS assay for small molecule disruptors of the mitochondrial membrane potential (AID 720635). Note: potency is the fitted concentration of half-maximal effect. In outline: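 Mitochondrial membrane potential tracked with Mito-MPS dye, red aggregates (ex 540/em 590 nm) against green monomers (ex 490/em 535 nm). Compound treatment 1 hr at 37C, dye 30 min in HepG2.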
Experiment [6] is described as follows: qHTS assay to test for compound auto fluorescence at 535 nm (green) in HepG2 cells (AID 720675).
Experiment [7] can be described thus: qHTS assay to test for compound auto fluorescence at 460 nm (blue) in HEK293 cells (AID 720678). Note: potency is the fitted concentration of half-maximal effect. The method, boiled down: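 After cell attachment (4-5 hr, 37C), compounds were pinned onto HEK293 monolayers in 10% dialyzed FBS medium. The blue channel (405/460 nm) was read following overnight culture. Equivalency was calculated against triamterene.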
Experiment [8] is described as follows: qHTS assay to test for compound auto fluorescence at 590 nm (red) in HEK293 cells (AID 720679). In outline: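 Plates of HEK293 cells (10% dialyzed FBS) are treated with 23 nL compound or DMSO vehicle after a 4-5 hr attachment period, incubated overnight at 37C, and read for red fluorescence at 540/590nm.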
A short description of experiment [9]: qHTS assay to test for compound auto fluorescence at 590 nm (red) in HepG2 cells (AID 720674). The method, boiled down: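 1 hr compound incubation on HepG2 cells, 37 C, 5% CO2; plate read ex 540 nm / em 590 nm; intensities reported as Rose Bengal sodium equivalents.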
% is set by controls: 0 for no effect and ±100 for the full control effect; tags give direction and shape of the fitted curve or compound fluorescence and quenching.

Turning to `CC(C)(C)C1(CCc2ccc(Cl)cc2)CO1` (centres undefined), the Potency result in [1], in experiment [2], in experiment [3] and in [7] was “inactive” in each case. Moreover, the outcome in experiment [4], in experiment [6] and in experiment [8] was inactive. Besides, the Potency in experiment [5] is 19.3 µM (active).

`CCCc1nc2c(C)cc(-c3nc4ccccc4n3C)cc2n1Cc1ccc(-c2ccccc2C(=O)O)cc1`: the Potency entry in experiment [1], in experiment [2], in experiment [3] and in experiment [7] was “inactive” in each case. Moreover, the result in experiment [4], in [9], in [6] and in experiment [8] was inactive.

For the molecule `CC/C=C\C/C=C\C/C=C\CCCCCCCC(=O)OCC`, the Potency entry in experiment [1], in [3] and in [7] was “inactive” each time. Besides, in experiment [2], the Potency is 62.5 µM (active). Besides, the call in [4], in experiment [9], in experiment [6] and in experiment [8] was inactive.

As to `Cc1cc([N+](=O)[O-])ccc1N`, the Potency entry in [1], in experiment [2] and in experiment [7] was “inactive” each time. The Potency in experiment [3] was 47.9 µM (active). Further, the call in experiment [4], in experiment [9], in experiment [6] and in experiment [8] was inactive.

Turning to `COc1cc(NCc2ccc3nc(N)nc(N)c3c2C)cc(OC)c1OC`, the Potency entry in experiment [1], in experiment [3] and in experiment [7] was “inactive” in each case. In addition, the Potency in experiment [2] is 0.335 µM (active). Moreover, the outcome in experiment [4], in [9], in experiment [6] and in [8] was inactive.

For the molecule `CCCCCCCCCCCCCOS(=O)(=O)O`, the Potency result in [1], in experiment [3] and in [7] was “inactive” in each case. Moreover, the Potency in [2] was 68.6 µM (active). Moreover, the outcome in experiment [4], in experiment [9], in experiment [6] and in experiment [8] was inactive.

As to `O=C(O)/C=C/c1ccc(O)c(O)c1`, the Potency result in experiment [1], in experiment [2], in [3] and in experiment [7] was “inactive” each time. The call in experiment [4], in [9], in experiment [6] and in [8] was inactive.

`CCCCCCCCCCCCCOC(=O)CCSCCC(=O)OCCCCCCCCCCCCC`: the Potency result in [1], in experiment [2] and in [3] was “inactive” in each case. Besides, the result in [4] was inactive. For the same molecule, the fluorescence, relative to Rose Bengal in experiment [9] was 0.06% [at 18.6 µM]. Besides, the fluorescence, % of fluorescein control in [6] was -0.0137% [at 18.6 µM]. For the same molecule, in [7], the fluorescence, % of triamterene was 0.0236% [at 18.6 µM]. Moreover, the fluorescence, % of fluorescent control in [8] was 0.358% [at 18.6 µM].

For the molecule `CCCCCc1ccco1`, the Potency entry in experiment [1], in experiment [3] and in experiment [7] was “inactive” in each case. Further, the Potency in experiment [2] is 39.8 µM (active). Further, the result in [4], in [9], in [6] and in experiment [8] was inactive.

For `OCC(CO)n1cnc(-c2ccc(F)cc2)c1-c1ccnc(Oc2ccccc2)n1`, the Potency entry in [1], in experiment [2], in [3] and in experiment [7] was “inactive” in each case. Besides, the outcome in [4], in experiment [9], in [6] and in [8] was inactive.

For the molecule `Cc1ccc(S(=O)(=O)NC(=O)NC2CCCCC2)cc1`, the Potency entry in [1], in experiment [2], in [3] and in [7] was “inactive” in each case. The molecule was called inactive in [4], in [9], in experiment [6] and in experiment [8].

Take `C/C(C=O)=C\c1ccccc1`: the Potency result in experiment [1], in [2], in experiment [3], in experiment [5] and in experiment [7] was “inactive” in each case. Besides, the result in experiment [4], in experiment [9], in experiment [6] and in [8] was inactive.

On to `CC(=O)NNC(C)=O`, for which the Potency result in experiment [1], in experiment [2], in experiment [3] and in experiment [7] was “inactive” throughout. For the same molecule, the molecule was called inactive in experiment [4], in experiment [9], in experiment [6] and in experiment [8].

For `CC(=O)C(=O)CC(C)C`, the Potency entry in [1], in experiment [2], in experiment [3], in experiment [5] and in experiment [7] was “inactive” in each case. Further, the molecule was classed as inactive in experiment [4], in experiment [9], in experiment [6] and in experiment [8].

As to `CCN(CC)c1cccc(O)c1`, the Potency result in experiment [1], in experiment [2], in [3] and in experiment [7] was “inactive” in each case. Further, the molecule was called inactive in experiment [4], in experiment [9], in experiment [6] and in experiment [8].

`Nc1cccc2c(N)cccc12`: the Potency result in [1], in [2], in experiment [3] and in [7] was “inactive” throughout. Also, the call in experiment [4], in [9], in [6] and in [8] was inactive. Besides, in experiment [5], the Potency is 0.864 µM (active).

As to `C=Cc1ccc(OC(C)=O)cc1`, the Potency result in experiment [1], in experiment [2], in experiment [3] and in [7] was “inactive” throughout. In addition, the molecule was classed as inactive in experiment [4], in experiment [9], in [6] and in experiment [8].

Turning to `CCCOC(=O)c1c(Cl)c(Cl)c(Cl)c(Cl)c1C(=O)OCCC`, the Potency result in experiment [1], in [2], in [3] and in experiment [7] was “inactive” throughout. Moreover, the molecule was classed as inactive in [4], in experiment [9], in experiment [6] and in experiment [8].

For the molecule `CCOC(=O)c1c(N)sc2c1CCN(Cc1ccccc1)C2`, the Potency result in [1], in [2] and in experiment [3] was “inactive” in each case. Also, the call in [4], in [9], in [6] and in [8] was inactive. For the same molecule, the Potency in [7] was 14.1 µM [fluorescent] (active).

Regarding `COc1cc(S(=O)(=O)Nc2ccccc2)c(OC)cc1N`, the Potency result in experiment [1], in [2], in experiment [3] and in [7] was “inactive” throughout. Besides, the molecule was classed as inactive in experiment [4], in experiment [9], in experiment [6] and in [8].

In the case of `Cc1ccc2c(c1[N+](=O)[O-])C(=O)c1ccccc1C2=O`, the Potency entry in experiment [1], in [2], in [3] and in [7] was “inactive” each time. In addition, the outcome in [4], in [9], in experiment [6] and in [8] was inactive. Besides, the Potency in [5] is 1.2 µM (active).

On to `CC(C)c1ccc(C(=O)N=C(N)N)cc1S(C)(=O)=O`, for which the Potency result in experiment [1], in experiment [2], in [3] and in experiment [7] was “inactive” each time. The molecule was classed as inactive in experiment [4], in experiment [9], in [6] and in experiment [8].

Turning to `c1ccc(CCCc2ccncc2)cc1`, the Potency result in experiment [1], in [2], in experiment [3] and in experiment [7] was “inactive” each time. Moreover, the molecule was called inactive in [4], in [9], in experiment [6] and in experiment [8].

In the case of `O=C(Nc1ccc(C(=O)O)c(O)c1)c1ccccc1`, the Potency entry in [1], in experiment [2], in [3], in experiment [5] and in experiment [7] was “inactive” in each case. Moreover, the outcome in experiment [4], in experiment [9], in experiment [6] and in [8] was inactive.

Take `CC[C@H]1OC(=O)[C@H](C)[C@@H](O[C@H]2C[C@@](C)(OC)[C@@H](O)[C@H](C)O2)[C@H](C)[C@@H](O[C@@H]2O[C@H](C)C[C@H](N(C)C)[C@H]2O)[C@](C)(O)C[C@@H](C)/C(=N\OCOCCOC)[C@H](C)[C@@H](O)[C@]1(C)O`: the Potency entry in experiment [1], in [2], in experiment [3] and in experiment [7] was “inactive” in each case. The outcome in experiment [4], in experiment [9], in [6] and in experiment [8] was inactive.

With `CCCCCCCCCCCCCCCC(=O)OCC`, the Potency result in [1], in [2], in [3] and in [7] was “inactive” throughout. In addition, the call in experiment [4], in [9], in experiment [6] and in [8] was inactive.

With `Cc1ccc(N(CC2=NCCN2)c2cccc(O)c2)cc1`, the Potency entry in [1], in experiment [2], in [3] and in [7] was “inactive” each time. Also, the molecule was called inactive in experiment [4], in experiment [9], in [6] and in experiment [8].

With `CCCCCCCCCCCCCC(=O)OCC(O)CO` (centres undefined), the Potency entry in experiment [1], in [2], in [3] and in experiment [7] was “inactive” in each case. The outcome in experiment [4], in [9], in experiment [6] and in experiment [8] was inactive.
